The full list was thinned out, with hits kept by preference.
IMPase Li cell – qHTS Assay for Identifying the Cell-Membrane Permeable IMPase Inhibitors: Potentiation with Lithium | CHO-M1 cells, IP1 TR-FRET (IP-One), carbachol + lithium | Potency, µM (top dose mostly 59.4 µM), usual class: inhibitors | 210,000 compounds, 0.35% hits; active means well fitted inhibition curve with a large enough effect; inconclusive means small, poorly fitted or top-dose-only effect; inactive means no such curve, though single readings can be large or run the other way;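 further: IP1 builds up when IMPase is blocked and the TR-FRET signal falls; nearly all actives have a fitted effect of over 50% in size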
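CHO cells stably expressing M1 receptor (2000/well) were cultured 16–30 h, then exposed to compounds with a small lithium addition for 30 min at 37C. IP1 was measured by TR-FRET competition; AC50 from Hill fits.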
LMNA splice mod – qHTS Assay for Modulators of Lamin A Splicing; HeLa LMNA splicing GFP/RFP minigene ratio, 48 h; 200,000 compounds, 0.01% hits; Potency, µM (series often up to 46.1 µM), usual class: inhibitors; AID 1487, 2009; active means well fitted inhibition curve with a large enough effect in the signal ratio, with a control signal flat, not every such curve was filed as active; inconclusive means small, poorly fitted or top-dose-only effect, or effect the other way, or a change in a side signal; the % refers to the signal ratio
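S3 HeLa stable clones carrying a lamin A-EGFP splicing minigene plus DsRed2 were seeded at 600 cells/well in Opti-MEM with 2% FBS, pin-dosed and incubated 48 h at 37°C. Acumen cytometry (488 nm) gave the GFP/RFP total-intensity ratio.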
IMPase cell inh – qHTS Assay for Identifying the Cell-Membrane Permeable IMPase Inhibitors | Inositol monophosphatase 1 (Rattus norvegicus), P97697 | CHO-M1 cells, IP1 accumulation, HTRF TR-FRET ratio | inhibition (IP1 accumulation), % at 46.1 µM | 120,000 tested, under 10 active; active means well fitted curve in the direction sought with a large enough effect in the signal ratio, not every such curve was filed as active; inconclusive means small, poorly fitted or top-dose-only effect, or a change in a side signal; inactive means no such curve, though single readings can be large or run the other way; the % refers to the signal ratio;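 further: cells stimulated with carbachol in lithium chloride buffer; higher means more IMPase inhibition seen as more IP1 and lower FRET ratio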
Target sequence (P97697 whole entry, looked up): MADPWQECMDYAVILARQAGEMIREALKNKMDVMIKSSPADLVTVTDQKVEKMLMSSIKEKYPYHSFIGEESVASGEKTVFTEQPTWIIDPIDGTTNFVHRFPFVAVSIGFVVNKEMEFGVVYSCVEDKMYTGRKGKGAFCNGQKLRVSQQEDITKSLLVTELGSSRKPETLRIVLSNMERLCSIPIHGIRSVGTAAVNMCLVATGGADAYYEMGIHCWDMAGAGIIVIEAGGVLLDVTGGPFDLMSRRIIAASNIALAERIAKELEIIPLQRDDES
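In this qHTS, compounds (final up to 46 uM) act on CHO-M1 cells that are then activated through the M1 receptor with carbachol, in pH 7.4 buffer containing 50 mM LiCl, for 30 min. IP1 accumulation is quantified by the IP-One immunoassay.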
Hits are given with their value; i = inactive; ? = inconclusive; nt = no result shown; [ ] = remark or other dose.

SMILES	IMPase Li cell	LMNA splice mod	IMPase cell inh
Cc1ccc(C(=O)Nc2cc3cc(Cl)ccc3oc2=O)cc1	nt	nt	i
CCC(O)OC(O)CC (stereo not drawn)	i	nt	nt
CCCCNc1nc2c(S(=O)(=O)c3ccccc3)nnn2c2ccccc12	8.9µM	nt	nt
COc1cccc(Cn2c(=O)c(-c3cccs3)nc3cnc(Nc4ccccc4)nc32)c1	i	nt	nt
O=C(Nc1cccc2cccnc12)[C@@H]1[C@@H](C(=O)O)[C@H]2CC[C@@H]1O2	i	nt	nt
O=C(Nc1cc(-c2nc3ccccc3s2)ccc1Cl)c1ccc2c(c1)OCO2	?	i	i
CCOC(=O)c1nn(-c2cccc(C)c2)c2nc(-c3ccccc3)c(C#N)c(=O)n12	4µM	?	?
O=C(Nc1ccccc1)N1CCCc2ccccc21	i	i	i
Cc1cc(NC(=O)CSc2ccc(-c3nc4cc(C)c(C)cc4[nH]3)cn2)no1	11µM	i	i
Cc1cc2nc(-c3ccc(SCC(=O)NC(C)C)nc3)[nH]c2cc1C	i	i[9.22 µM]	nt
Cc1ccc(-c2nc3ccccc3s2)cc1NC(=O)c1ccc2c(c1)OCO2	11.2µM	i	i
CCc1cc(C(C)=O)c(O)cc1OCCCCCC(C)(C)c1nn[nH]n1	i	nt	nt
CCOC(=O)c1nnc(-c2ccccc2)o1	i	i	?
C=CCn1c(=S)[nH]c2scc(-c3cccs3)c2c1=O	11.2µM	?	nt
Cc1cc(C)cc(C(=O)N2CC(=O)Nc3ccc(C)cc3C2c2ccccc2)c1 (stereo not drawn)	nt	nt	i
O=c1oc2cc(O)c(Cl)cc2c2ccccc12	7.08µM	?	nt
COc1ccc(-c2nnc3sc(CN4C(=O)c5ccccc5C4=O)nn23)cc1	?	i	i
CCOc1ccc2cc(C#N)c(SCC(=O)N3CCOCC3)nc2c1	2.82µM	i	i
Cc1ccc(NC(=O)CSc2nc3ccccc3c(=O)n2Cc2cccs2)cc1	12.6µM	i	i
COC(=O)c1sc2nc(C)nc(SCC(=O)C(C)(C)C)c2c1C	i	i	nt
COc1ccc2c(Cc3c4ccccc4cc4ccccc34)cncc2c1O	i	nt	nt
Cc1cc(C)c2nc(N3CCN(C)CC3)c(C#N)cc2c1	28.2µM	?	i
CCn1ccc2cc(OC)ccc2c1=S	11.2µM	i	?
CCc1ccc(C(=O)COC(=O)c2ccc(-c3nnc(-c4ccccc4)o3)cc2)cc1	3.55µM	i	i
CCc1cc2ccccc2nc1SCC(=O)Nc1cc(C)on1	10µM	i	i
SMILES	IMPase Li cell	LMNA splice mod	IMPase cell inh
CCOC(=O)c1sc2nc(N3CCOCC3)c3c(c2c1N)CCCC3	i	i	i
CCCCCCCCCCCCCCC1CO1 (stereo not drawn)	i	nt	nt
C[C@@H](CN1CCC(Cc2ccccc2)CC1)[C@H](O)c1ccc(O)cc1	nt	nt	i
C[C@H]1C(O)[C@@]23CCC4C5(C=[N+](CCO)C[C@]4(C)CCC5)C2C[C@@H]1C3 (stereo partly drawn)	i	nt	nt
COCCn1c(=O)c(-c2cn(C)c3ccccc23)nc2cnc(Oc3ccccc3)nc21	i	nt	nt
COCCn1c(SCC(=O)Nc2ccc(NC(=O)c3ccco3)c(OC)c2)nc2ccccc2c1=O	i	i	i
O=S(=O)(c1ccccc1)N1CCN(c2nc3ccccc3s2)CC1	11.2µM	i	i
CCC(=O)NC(=S)Nc1ccc(-c2nc3ccc(C)cc3s2)cc1	nt	i	i
COc1ccc2c(C)cc(SCC(=O)Nc3ncc(Cl)cc3Cl)nc2c1	13µM	i	nt
CC/C=C1/OC(=O)c2ccccc21	i	nt	nt
COCCCn1c(SCC(=O)Nc2ccc(C)cc2)nc2ccccc2c1=O	i	i	nt
CS(=O)(=O)c1ccc(-c2cn3cc(C(=O)O)ccc3n2)cc1	i	i	nt
O=C(Cn1cc(C(F)(F)F)cc(Cl)c1=O)Nc1cc(Cl)cc(Cl)c1	i	i	nt
COC(=O)CC1Oc2cc3oc4c5ccccc5oc(=O)c4c3cc2O1 (stereo not drawn)	i	nt	nt
N#CC1=C2SCN(Cc3ccccc3)CN2C(=O)CC1c1cccs1 (stereo not drawn)	11.2µM	i	?
N=C(N)c1ccc(N2CCN(C3CCN(CC(=O)O)CC3)CC2)cc1	i	nt	nt
Cc1ccc(S(=O)(=O)NCCNC(=O)c2cc(OCC(F)(F)F)ccc2OCC(F)(F)F)cc1	11µM	i	i
CCNc1ncc2nc(-c3cccs3)c(=O)n(Cc3cccc(OC)c3)c2n1	2µM	?	nt
COc1ccc(CCCc2nnc(SCC(=O)Nc3ccc(Cl)cc3)o2)cc1	nt	nt	i
Cc1nn2c(N)c(C#N)cnc2c1-c1ccc(Cl)cc1	11.2µM	i	i
CCC(CC)C(=O)Nc1ccccc1C(=O)OCc1cc(=O)n2nc(C3CCCCC3)sc2n1	nt	i	nt
CCn1c(SCC(=O)Nc2ccc(NC(=O)c3ccco3)c(OC)c2)nc2ccccc2c1=O	12.6µM	i	i
CN(C)CCn1c(CO)nc2c1c(=O)n(C)c(=O)n2C	i	nt	nt
Cc1ccc(Cn2ccc(NC(=O)c3cc(-c4ccc5c(c4)OCO5)on3)n2)cc1	11.2µM	?	i
COc1ccc(-n2c(=S)[nH]c3c(oc4ccccc43)c2=O)cc1	6.3µM	?	nt
SMILES	IMPase Li cell	LMNA splice mod	IMPase cell inh
Cc1c(C)c2c(c(C)c1OC(=O)c1cccnc1)CC[C@@](C)(CCC[C@H](C)CCC[C@H](C)CCCC(C)C)O2	nt	i	nt
CCOC(=O)Cc1csc(-n2sc3ccccc3c2=O)n1	7.94µM	i	?
Nc1c(C(=O)Nc2ccccc2Br)sc2nc(-c3cccs3)ccc12	nt	nt	i
COc1cccc([C@@H]2Oc3ccc(Br)cc3[C@H](O)[C@H]2O)c1	i	nt	nt
O=C(NCCNS(=O)(=O)c1ccccc1Cl)c1cc(OCC(F)(F)F)ccc1OCC(F)(F)F	i	?	i
NS(=O)(=O)c1ccc(CCNC(=O)c2cc(-c3ccc(Br)cc3)nc3ccccc23)cc1	i	i	nt
Cc1ccc2nc(N3C(=O)C(O)=C(C(=O)c4ccc(C)o4)C3c3cccc(O)c3)sc2c1 (stereo not drawn)	8.91µM	i	nt
Nc1nccc(-c2cccs2)n1	i	?	nt
CCCCC[C@H](O)/C=C/C=C/C=C/[C@H](O)C/C=C\CCCC(=O)O	i	nt	nt
COC(=O)c1ccc2c(=O)n3c(nc2c1)SCC(c1ccccc1)=N3	10µM	i	i
CCC=O	i	nt	nt
COC(=O)C=P(c1ccccc1)(c1ccccc1)c1ccccc1	i	nt	nt
COc1ccc(NC(=O)CSc2nnnn2-c2ccc(OC)cc2)cc1	i	i	i
COc1ccc(-c2[nH]c(-c3ccc4c(c3)OCO4)nc2-c2ccccc2)cc1	i	?	i
COc1ccc(/C(=C\C(=O)O)c2nccc3cc(OC)c(OC)cc23)cc1OC	i	nt	nt
Cc1cccc2cc(C#N)c(N3CCN(C)CC3)nc12	nt	i	i
CC(=O)Nc1sc(/C(C#N)=C/c2ccc(Cl)c(Cl)c2)nc1-c1ccc(C)cc1	12.6µM	?	nt
CS(=O)(=O)N1CCN(c2nc3ccccc3s2)CC1	i	i	i
COc1cc(C(=O)Nc2nc(-c3ccc(Cl)cc3)c(C)s2)ccc1OCC(=O)Nc1ccc(F)cc1	nt	i	i
NCCC[C@@H](CC(=O)N[C@@H]1CCCC[C@H]1C(=O)N[C@H](CC(=O)N[C@@H](CCC(=O)O)CC(=O)O)Cc1c[nH]c2ccccc12)NC(=O)C[C@H](Cc1ccccc1)NC(=O)[C@@H]1CNCC[C@H]1N	i	nt	nt
CCOc1ccc(/C(O)=C2\C(=O)C(=O)N(c3cc(C)on3)C2c2ccccc2OC)cc1 (stereo not drawn)	5.01µM	i	?
C=C(CC(=O)O)C(=O)O (tested in a mixture with another compound)	i	nt	nt
CCSc1nc2cc(C(=O)OC)ccc2c(=O)n1CC	i	i	i
Cc1ccc(C(=O)C2=C(O)C(=O)N(c3ncccn3)C2c2cccc(Cl)c2)o1 (stereo not drawn)	?	i	?
Nc1ccc2nc(-c3ccc(Cl)cc3)[nH]c2c1	10µM	i	i

Compound activity deposited in PubChem by National Center for Advancing Translational Sciences (NCATS).
